# In the supplement of paper PMC13380429:
# Legend:
# [1] = test system: Vero E6 infected with SARS-CoV-2; test: inhibition of SARS-CoV-2 cytopathic effect; higher = more antiviral protection, active = above 15; conditions: 48 h
# [2] = test system: Vero E6 infected with SARS-CoV-2; test: morphology score (similarity to uninfected cells); higher = more like uninfected cells; conditions: 24 h
# [3] = test system: Vero E6 infected with SARS-CoV-2; test: SARS-CoV-2 infection rate relative to infected DMSO; higher = more infection, active = 60 or less; conditions: 24 h
Structure (SMILES),inhibition of SARS-CoV-2 cytopathic effect ([1]; 1 nM),inhibition of SARS-CoV-2 cytopathic effect ([1]; 8.33 nM),inhibition of SARS-CoV-2 cytopathic effect ([1]; 100 nM),inhibition of SARS-CoV-2 cytopathic effect ([1]; 833.33 nM),inhibition of SARS-CoV-2 cytopathic effect ([1]; 10000 nM),morphology score [2],SARS-CoV-2 infection rate [3]
CC(CCc1ccc(O)cc1)NCCc1ccc(O)c(O)c1 (centres undefined) [dobutamine],-0.38% (inactive),-2.55% (inactive),-1.12% (inactive),-2.15% (inactive),-0.94% (inactive),–,–
O=c1[nH]c2cc(Cl)ccc2c(O)c1-c1cccc(Oc2ccccc2)c1,1.74% (inactive),0.53% (inactive),2.73% (inactive),–,–,–,–
C[CH2][Hg][S]c1ccccc1C(=O)[O-].[Na+] [thiomersal],0.94% (inactive),0.96% (inactive),1.12% (inactive),–,–,–,–
CN(C)C(=S)SSC(=S)N(C)C [thiram],5.06% (inactive),3.58% (inactive),-8.77% (inactive),–,–,–,–
Clc1ccc2nsnc2c1NC1=NCCN1 [tizanidine],2.21% (inactive),4.56% (inactive),1.5% (inactive),2.93% (inactive),0.03% (inactive),–,–
CC(=O)[C@H]1CC[C@H]2[C@@H]3CCC4=CC(=O)CC[C@]4(C)[C@H]3CC[C@]12C [progesterone],-0.08% (inactive),0.75% (inactive),2.72% (inactive),2.43% (inactive),5.82% (inactive),–,–
C#C[C@]1(O)C=C[C@H]2[C@@H]3CCC4=CC(=O)CC[C@@H]4[C@H]3CC[C@@]21CC [gestodene],0.01% (inactive),1.99% (inactive),-0.48% (inactive),-1.22% (inactive),1.3% (inactive),–,–
CC(=O)Nc1cc([As](=O)(O)O)ccc1O [acetarsol],0.15% (inactive),0.13% (inactive),1.84% (inactive),–,–,–,–
O=c1c2ccccc2[se]n1-c1ccccc1 [Ebselen] (10 µM),–,–,–,–,–,0.34,84.5% (inactive)
Cc1cccc(C)c1-n1c(=O)c2cnc(Nc3ccc(N4CCN(C)CC4)cc3)nc2n2c3ccccc3nc12,-1.2% (inactive),-0.67% (inactive),-2.31% (inactive),0.21% (inactive),-3.38% (inactive),–,–
O=[N+]([O-])c1ccc([As](=O)(O)O)cc1 [nitarsone],-0.01% (inactive),1.59% (inactive),0.4% (inactive),–,–,–,–
Cc1ccc2c(c1)[C@H]1CN(C)CC[C@H]1N2 [stobadine],1.95% (inactive),2.65% (inactive),1.27% (inactive),1.23% (inactive),-0.96% (inactive),–,–
C[N@+]1(CC2CC2)CC[C@]23c4c5ccc(O)c4O[C@H]2C(=O)CC[C@@]3(O)[C@H]1C5 [methylnaltrexone],1.92% (inactive),-0.19% (inactive),1.95% (inactive),1.11% (inactive),1.64% (inactive),–,–
CC[C@H](C(=O)N1CCCC[C@H]1C(=O)O[C@H](CCc1ccc(OC)c(OC)c1)c1cccc(OCC(=O)NCCNC(=O)COc2cccc([C@@H](CCc3ccc(OC)c(OC)c3)OC(=O)[C@@H]3CCCCN3C(=O)[C@@H](CC)c3cc(OC)c(OC)c(OC)c3)c2)c1)c1cc(OC)c(OC)c(OC)c1,-3.12% (inactive),-1.9% (inactive),-0.97% (inactive),–,–,–,–
Cc1ccc2c(c1)C(=O)[C@]1(O)CCN(c3ccccc3)C1=N2 (racemic) [blebbistatin-(+/-)] (10 µM),–,–,–,–,–,0.464,90.8% (inactive)
CC(C)[C@@H](C)/C=C/[C@@H](C)[C@H]1CC[C@H]2C3=CC=C4C[C@@H](O)CC[C@]4(C)[C@H]3CC[C@]12C [ergosterol] (10 µM),–,–,–,–,–,0.0665,104% (inactive)
Cc1cc(CCC[C@H](CC(=O)NO)C(=O)N[C@H](C(=O)N[C@H](C)c2ccccc2)C(C)(C)C)ccc1-c1ccccc1,-1.73% (inactive),-2.08% (inactive),-3.51% (inactive),-2.76% (inactive),-13% (inactive),–,–
CCOCC(O)COc1ccc(NC(=O)CC[S+](C)C)cc1 (centres undefined) [suplatast],2.01% (inactive),-0.4% (inactive),-0.49% (inactive),0.97% (inactive),0.31% (inactive),–,–
NCCCS(=O)(=O)O [tramiprosate],2.5% (inactive),3.61% (inactive),3.29% (inactive),3.22% (inactive),2.51% (inactive),–,–
CCCc1cc(C(N)=S)ccn1 [protionamide],-1.61% (inactive),2.36% (inactive),1.7% (inactive),3.81% (inactive),-1.88% (inactive),–,–
O=C1/C(=C/c2ccccc2)C[C@@]2(O)[C@H]3Cc4ccc(O)c5c4[C@@]2(CCN3CC2CC2)[C@H]1O5,-2.61% (inactive),0.97% (inactive),1.2% (inactive),8.78% (inactive),-26.4% (inactive),–,–

Structure (SMILES),inhibition of SARS-CoV-2 cytopathic effect ([1]; 1 nM),inhibition of SARS-CoV-2 cytopathic effect ([1]; 8.33 nM),inhibition of SARS-CoV-2 cytopathic effect ([1]; 100 nM),inhibition of SARS-CoV-2 cytopathic effect ([1]; 833.33 nM),inhibition of SARS-CoV-2 cytopathic effect ([1]; 10000 nM),morphology score [2],SARS-CoV-2 infection rate [3]
COc1cc2ncnc(Nc3ccc(F)c(Cl)c3)c2cc1NC(=O)/C=C/CN1CCCCC1 [dacomitinib],-4.89% (inactive),-7.71% (inactive),-13.6% (inactive),-15.7% (inactive),-20.6% (inactive),–,–
CCCCCOc1ccc(-c2cc(-c3ccc(C(=O)N[C@H]4C[C@@H](O)[C@@H](O)NC(=O)[C@@H]5[C@@H](O)[C@@H](C)CN5C(=O)[C@H]([C@H](O)CC(N)=O)NC(=O)[C@H]([C@H](O)[C@@H](O)c5ccc(O)c(OS(=O)(=O)O)c5)NC(=O)[C@@H]5C[C@@H](O)CN5C(=O)[C@H]([C@@H](C)O)NC4=O)cc3)no2)cc1 [micafungin],-6.42% (inactive),-5.65% (inactive),-5.9% (inactive),-3.13% (inactive),4.81% (inactive),–,–
COc1ccc(NC(=O)c2ccc(C(=N)N(C)C)cc2)c(C(=O)Nc2ccc(Cl)cn2)c1 [betrixaban],-1.01% (inactive),0.96% (inactive),-0.6% (inactive),1.17% (inactive),-3.48% (inactive),–,–
Cc1nc(C#Cc2ccnc(Cl)c2)c(C)n1-c1ccc(F)cc1 [basimglurant],-0.13% (inactive),-0.64% (inactive),-2.56% (inactive),-1.39% (inactive),4.98% (inactive),–,–
C[C@@H]1CN(Cc2ccc(F)cc2)CCN1C(=O)COc1ccc(Cl)cc1NC(N)=O,-1.77% (inactive),-0.1% (inactive),-2% (inactive),-1.98% (inactive),-1.75% (inactive),–,–
[O-][S+](c1ccccc1)c1ccc2nnnn2n1 (centres undefined),2.27% (inactive),2.68% (inactive),0.02% (inactive),1.7% (inactive),14% (inactive),–,–
Nc1nc(=O)c2nc(CNc3ccc(C(=O)N[C@@H](CCC(=O)O)C(=O)O)cc3)cnc2[nH]1 [folic-acid],-1.27% (inactive),1.24% (inactive),0.24% (inactive),1.38% (inactive),-0.44% (inactive),–,–
C=C1C[C@@]2(O)O[C@@]3(C[C@H]2C(C)C)[C@@H](C)CC[C@@H]13 [curcumol],-2.21% (inactive),-1.48% (inactive),1.91% (inactive),0.52% (inactive),-2.49% (inactive),–,–
CN[C@@H](C)CC1CCCCC1 [propylhexedrine],-0.64% (inactive),-5.27% (inactive),-5.29% (inactive),-6.1% (inactive),-8.06% (inactive),–,–
CC[C@H](C)[C@H](N)C(=O)O [isoleucine],-1.51% (inactive),-4.12% (inactive),-0.12% (inactive),0.05% (inactive),1.97% (inactive),–,–
Cn1cc(C(=O)c2cccc3ccccc23)cc1C(=O)O [napirimus],-0.4% (inactive),-1.83% (inactive),0.36% (inactive),-1.9% (inactive),1.11% (inactive),–,–
NCCNc1ccc(NCCN)c2c1C(=O)c1ccncc1C2=O [pixantrone],-1.68% (inactive),0.16% (inactive),-1.63% (inactive),1.22% (inactive),1.13% (inactive),–,–
C[C@H]1NC(=O)NC1=O [5-methylhydantoin-(D)],-0.22% (inactive),-0.75% (inactive),-0.63% (inactive),-6.83% (inactive),0.71% (inactive),–,–
CCCCCCCCCCCCCCCc1cccc(OCC(=O)NCCO)c1,-0.98% (inactive),-2.66% (inactive),-0.69% (inactive),1.46% (inactive),-1.78% (inactive),–,–
O=[N+]([O-])c1cc(Cl)ccc1S(=O)(=O)N1CCN(Cc2ccccc2)CC1,2.15% (inactive),2.13% (inactive),-0.96% (inactive),3.68% (inactive),-1.65% (inactive),–,–
CSc1nc(-c2ccc(F)cc2)c(-c2ccnc(N[C@@H](C)c3ccccc3)c2)[nH]1,-3.63% (inactive),-2.6% (inactive),-5.98% (inactive),-4.77% (inactive),1.96% (inactive),–,–
N#Cc1ccc(N(Cc2ccc(Br)cc2)n2cnnc2)cc1,1.03% (inactive),-0.63% (inactive),3.36% (inactive),2.99% (inactive),-2.52% (inactive),–,–
O=c1[nH]ccc2cc(OC3CCNCC3)ccc12,1.91% (inactive),0.89% (inactive),-0.08% (inactive),-3.34% (inactive),-7.36% (inactive),–,–
CCCCc1ccc(O)cc1O [rucinol],-2.6% (inactive),-3.11% (inactive),2.12% (inactive),-0.13% (inactive),0.4% (inactive),–,–
O=[N+]([O-])c1cn2c(n1)OC[C@@H](OCc1ccc(-c3ccc(OC(F)(F)F)cc3)nc1)C2,1.33% (inactive),-0.87% (inactive),-0.57% (inactive),4.38% (inactive),0.34% (inactive),–,–
